Data taken from PubChem BioAssay (EPA / NIEHS).
Calls of active or inactive are those of the source. Rule for the calls: active = hit-call score of the fitted dose curve at least 0.9, where 1 is the maximum; inactive = score below 0.9.

read-out: HGF (gene 3082); experiment: LTEA_HepaRG_HGF: Life Technologies and Expression Analysis (LTEA) Assay for Hepatocyte Growth Facto (HGF) using HepaRG (AID 2283505); conditions: mRNA level, 48 h; actives raise or lower the signal
Method in brief: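 HGF transcript was quantified by TaqMan qRT-PCR against three housekeeping genes after 48 h treatment of HepaRG cells. Exposure ran in duplicate over eight half-log steps topping at 100 uM in 0.5% DMSO vehicle.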

| SMILES | outcome |
| --- | --- |
| O=C1O[C@H]([C@H](O)CO)C(O)=C1O | inactive |
| CCC(C)N(C)C(=O)c1cc2ccccc2c(-c2ccccc2Cl)n1 (stereo not drawn) | inactive |
| OCC(O)CO | inactive |
| CCCCc1nc2cccnc2n1Cc1ccc(-c2ccccc2-c2nnn[nH]2)cc1 | inactive |
| O=C(O)CC(O)(CC(=O)O)C(=O)O | inactive |
| O=Cc1ccccc1C=O | inactive |
| CC1(C)C(=O)NC(=O)N1CO | inactive |
| CCCC[C@H]1CN(CC2CCOCC2)C(=O)OC12CCN(C1(C)CCN(C(=O)c3c(C)ncnc3C)CC1)CC2 | inactive |
| C#CC(O)C(CC)CCCC (stereo not drawn) | inactive |
| Cc1ccc(C(C)(C)C)c(O)c1 | inactive |

read-out: Insulin Like Growth Factor 1 (IGF1), IGF1 (gene 3479); experiment: LTEA_HepaRG_IGF1: Life Technologies and Expression Analysis (LTEA) Assay for Insulin Like Growth Factor 1 (IGF1) using HepaRG (AID 2283506); conditions: mRNA level, 48 h; actives raise or lower the signal
Method in brief: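 qRT-PCR readout of IGF1 mRNA, normalized to three housekeeping genes, after 48 h chemical exposure of HepaRG cells. Concentrations: 8-point half-log series, top 100 uM, 0.5% DMSO vehicle. Gain or loss fitted against DMSO baseline.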

| SMILES | outcome | AC50 |
| --- | --- | --- |
| COC(=O)CCCC(=O)OC | inactive | – |
| O=C(O)CN(CC(=O)O)CC(=O)O | inactive | – |
| CCc1nc(N)nc(N)c1-c1ccc(Cl)cc1 | – | 11.8 µM (active) |
| CC(C)c1cccc(C(C)C)c1NC(=O)NS(=O)(=O)c1cc(C(C)(C)O)co1 | – | 50 µM (active) |
| Oc1ccc(O)cc1 | inactive | – |
| NC=O | inactive | – |
| CC(=O)S[C@H](C(=O)N[C@H]1Cc2ccccc2[C@H]2CCC[C@@H](C(=O)O)N2C1=O)C(C)C | inactive | – |
| CC(=O)CC(c1ccccc1)c1c(O)c2ccccc2oc1=O (stereo not drawn) | inactive | – |
| NCCOCCOCCN | inactive | – |
| O=C(O)c1[nH]n(-c2ccc(S(=O)(=O)O)cc2)c(=O)c1N=Nc1ccc(S(=O)(=O)O)cc1 | inactive | – |
| CCc1cc(C2=C(C(=O)O)N(c3ccccc3C(F)(F)F)S(=O)(=O)c3ccccc32)cc2c1OCO2 | inactive | – |
| CCCCCCCCCC[N+](C)(C)[O-] | inactive | – |
| CN(C)CCCN1c2ccccc2Sc2ccc(Cl)cc21 | – | 77.7 µM (active) |
